About 83,000 compounds went through this panel and 20% of them were active in at least one assay; those are over-represented in the sample as a whole.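 Treatment: one concentration, 48 hours, 96-well format. Scoring: percent growth, with anything below 10 considered active.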 A number with no mark means an inactive call. Calls of active or inactive are those of the source.
Columns and labels:
Test in all cases: NCI-60 one-dose screen, 48 h (100 = growth as untreated, 0 = no growth, -100 = all killed)
Conditions in all cases: 10 µM unless noted
DU-145 prostate = tested on: DU-145 prostate
K-562 leukemia = tested on: K-562 leukemia
MALME-3M melanoma = tested on: MALME-3M melanoma
MDA-MB-231 breast = tested on: MDA-MB-231 breast
RXF 393 renal = tested on: RXF 393 renal
SF-268 CNS = tested on: SF-268 CNS
SF-295 CNS = tested on: SF-295 CNS
SF-539 CNS = tested on: SF-539 CNS
UACC-257 melanoma = tested on: UACC-257 melanoma
M14 melanoma = tested on: M14 melanoma

Compound	growth (DU-145 prostate)	growth (K-562 leukemia)	growth (MALME-3M melanoma)	growth (MDA-MB-231 breast)	growth (RXF 393 renal)	growth (SF-268 CNS)	growth (SF-295 CNS)	growth (SF-539 CNS)	growth (UACC-257 melanoma)	growth (M14 melanoma)
CC[C@]12C=CCN3CC[C@@]4(c5ccc(OC)cc5N(C)[C@H]4[C@@](O)(C(=O)OC)[C@@H]1OC(=O)CCC(=O)N[C@@H](Cc1c[nH]c4ccccc14)C(=O)OC)[C@@H]32	99.4%	85.7%	57.2%	67.6%	15.5%	85.5%	99.3%	102%	67%	97.3%
COc1cc(NC(N)=NCC(C)(C)COc2ccc(C(F)(F)F)cc2)cnc1C#N	81.6%	34.5%	57.6%	57%	41%	50.4%	82.9%	72%	69.1%	45.6%
Cc1cc(N/N=C/c2nc(-c3ccc(Cl)cc3)oc2C)c2cc(Br)ccc2n1	31.9%	0% (active)	7.27% (active)	70.4%	98.6%	68.5%	105%	87.3%	101%	40.6%
Cc1cc(N/N=C/c2nc(-c3ccc(Cl)cc3)oc2C)c2cc(Cl)ccc2n1	34.3%	-15.8% (active)	-14.2% (active)	63.8%	83.3%	74.8%	98.6%	69.5%	101%	8.84% (active)
COc1cccc(-c2cn3c(ccc4ccccc43)n2)c1	39%	13.2%	36.9%	44.9%	-5.05% (active)	56%	10.6%	12.5%	58.7%	30.2%
O=[N+]([O-])c1cccc(-c2nc3sccn3c2-c2ccnc(NCCCNS(=O)(=O)c3ccc(F)cc3)n2)c1	10.6%	7.51% (active)	-9.59% (active)	44.9%	53.4%	9.32% (active)	5.57% (active)	26.5%	0.0199% (active)	0.021% (active)
CN1/C(=C\C=C\C2=[N+](C)c3ccccc3C2(C)C)C(C)(C)c2ccccc21	25.2%	6.42% (active)	-9.73% (active)	6.24% (active)	-12.4% (active)	26.4%	-11.3% (active)	5.93% (active)	-40% (active)	-42.6% (active)
COc1ccc(-c2cc(-c3ccc(N(C)C)cc3)nc(NC(=O)c3ccncc3)n2)cc1	102%	95%	119%	111%	87.3%	98.1%	105%	96.8%	108%	104%
Nc1c(C(=O)Nc2cccc3c2OCCO3)sc2nc3c(cc12)C(=O)CCC3	22.2%	13.7%	56.8%	14.7%	-18.5% (active)	60.7%	21.9%	-26.3% (active)	90.6%	33.6%
CCN(CC)Cc1cc(Nc2c3ccccc3nc3cc(Cl)ccc23)ccc1O	-16.2% (active)	-40.8% (active)	-91.4% (active)	-65.2% (active)	-91.4% (active)	-76.9% (active)	-38.3% (active)	-100% (active)	-94.8% (active)	-99.6% (active)
Cc1nn(-c2ccccc2)c2nc(C)n(-c3ccc(Br)cc3)c(=O)c12	8.77% (active)	9.29% (active)	45.9%	50.3%	-15.8% (active)	51.2%	4.98% (active)	-5.52% (active)	60%	9.88% (active)
O=c1c(/C=C/c2ccco2)nnc(SCCN2CCOCC2)n1/N=C/c1ccc([N+](=O)[O-])cc1	111%	93.3%	95.9%	103%	87.6%	96.5%	107%	94%	94.1%	99.9%
CCc1ccc(C(c2ccc(CC)cc2)C(Cl)(Cl)CCl)cc1	110%	106%	96.6%	88.7%	131%	93.7%	105%	96.3%	110%	100%
COc1ccc(-n2c(C)nc3c(c(C)nn3-c3ccccc3)c2=O)cc1	0.999% (active)	8.9% (active)	63.7%	31.9%	19.7%	30.3%	3.34% (active)	-1.28% (active)	60%	10.4%
